An excerpt weighted towards active compounds, which were near 1.5% of everything screened.
PLCb3 inh – PLC-beta3 (human) inhibition, primary screen; Q01970; Purified PLC-beta3, fluorogenic substrate, fluorescence; inhibition, % at 12.2 µM; 0.18% of 370,000 active; in the data active = inhibition above about 11%
sPLA2-III inh – Inhibits HGIII-sPLA2 liposome hydrolysis, primary screen. 0.56% of 370,000 active. QFRET BODIPY PC-A2 liposome hydrolysis, fluorescence. Q9NZ20. inhibition, % at 12.2 µM;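 active = inhibition above mean plus 3 SD of compounds lying within the high and low control bounds, cut at about 19% in these data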
DAGLB inhibitor – blocks human DAGLB lipase activity | Q8NCG7 | HEK293T DAGLB membrane lysate, EnzChek fluorogenic substrate | inhibition, % at 5.17 µM | 0.059% of 340,000 active | AID 504411; in the data active = inhibition above about 34%
PLCg1 inh – blocks human PLC-gamma1 enzyme activity; purified PLC-gamma1, fluorogenic substrate, fluorescence; 0.84% of 370,000 active; P19174; AID 720700; inhibition, % at 12.2 µM; in the data active = inhibition above about 9.5%
sPLA2 confirm – human GIII-sPLA2 inhibition, confirmation; 34% of 2,000 active; shares compounds with sPLA2-III inh; AID 743280; inhibition, % at 12.2 µM; recombinant hGIII-sPLA2, BODIPY PC-A2 QFRET fluorescence;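 active = mean inhibition across triplicates above the hit cutoff set in the earlier primary screen, cut at about 19% in these data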
BODIPY interf – 535nm fluorescence interference, HGIII-sPLA2 counter-screen; inhibition, % at 12.2 µM; AID 743282; shares compounds with sPLA2-III inh; 8.5% of 2,000 active; BODIPY FL product fluorescence interference, QFRET;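 active = average inhibition above the solvent-only control mean plus 3 SD, cut at about 6% in these data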
BODIPY interf DR – 535nm optical interference dose response, HGIII-sPLA2 counter-screen. IC50, µM. BODIPY FL product fluorescence interference, cell-free. 240 tested, under 10 active. shares compounds with sPLA2-III inh;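 active = IC50 at or below 10 µM; inactive = IC50 above 10 µM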
Hits are given with their value; n = inactive; x = no result given.

SMILES | PLCb3 inh | sPLA2-III inh | DAGLB inhibitor | PLCg1 inh | sPLA2 confirm | BODIPY interf | others
CC(Oc1ccc(Cl)cc1)C(=O)NNC(=S)NC(=O)c1ccco1 (stereo not drawn) | n | 28 | n | n | 36 | n | BODIPY interf DR=n
CCOC(=O)C(=O)NNc1ccc(C)cc1 | n | 21 | n | n | n | n
O=C(Nc1ccc2c(c1)OCO2)OC1CC2CC1[C@H]1CCCCN1[C@H]2Cc1ccccc1 (stereo partly drawn) | n | n | x | n | x | x
Cc1n[nH]c(=S)n1/N=C/c1ccccc1 | n | 22 | n | n | 21 | n
COc1ccc(C(C)(C)C)cc1NC(=S)NCCN1CCOCC1 | n | 20 | n | n | n | n
O=C(Nc1cc(C(F)(F)F)ccc1N1CCOCC1)c1ccccc1 | n | n | n | n | x | x
CCCC1CCC2(CCC(=O)N2CCO)CC1 (stereo not drawn) | n | n | x | n | x | x
CC1(C)CC(=O)C(Sc2ccccc2C(=O)O)=C(O)C1 | n | 22.7 | n | n | n | n
Cc1cccc(/C=N\NC(=O)c2ccc(Cl)cc2)c1O | n | 37.2 | n | n | 22.4 | n
CCCCCCCCN1C(=O)[C@@H](CC(=O)NCCCOCCCC)C[C@@]2(C(=O)OC)C1=C[C@H](C(C)(C)C)O[C@@H]2C | n | n | x | n | x | x
COCCn1c(=O)c2ccccc2c2ccccc2c1=O | n | n | n | n | x | x
CCOc1cccc(C2c3c(oc4ccccc4c3=O)C(=O)N2c2ccccn2)c1 (stereo not drawn) | n | n | x | n | x | x
O=C(Nc1cccc(Br)c1)OC1CC2CC1[C@H]1CCCCN1[C@H]2Cc1ccccc1 (stereo partly drawn) | n | n | x | n | x | x
O=C(CN(Cc1cccs1)S(=O)(=O)c1ccc(S(=O)(=O)N2CCCCC2)cc1)Nc1ccccc1 | n | 21 | n | n | n | n
CCOC(=O)[C@@]12CCC3=C1N(CCC3)C(=O)[C@H](CC(=O)NCc1cccc(C(F)(F)F)c1)C2 | n | n | x | n | x | x
Cc1[nH]n(S(=O)(=O)c2ccccc2)c(=O)c1N=Nc1cccc(Cl)c1 | n | n | n | n | x | x
CS(=O)(=O)N1CCN(c2nc3ccc(Cl)cc3s2)CC1 | n | 22.7 | n | n | n | n
O=C(NNC(=S)NC(=O)c1ccccc1[N+](=O)[O-])c1ccccc1 | n | 19 | n | n | 24 | n
O=C(N1CCCC1)n1ncc(-c2ccc(-c3ccccc3)cc2)n1 | n | n | x | n | x | x
C[C@H](CO)N1C[C@H](C)[C@@H](CN(C)CC2CC2)Oc2c(NS(=O)(=O)c3ccccc3)cccc2C1=O | n | n | n | n | x | x
Cc1c(C(=O)NNC(=S)Nc2cccc(Cl)c2)nnn1-c1ccccc1 | n | 31 | n | n | 34 | 9.3
C[C@H]1CCCN1c1ccc2c(c1)O[C@H]1CCN(C1)S2(=O)=O | n | n | x | n | x | x
Cc1cc(C(=O)O)c(CSc2ncn[nH]2)o1 | n | 21 | n | n | n | n
CCN(CC)c1ccc(C(=C2C=CC(=[N+](CC)CC)C=C2)c2ccccc2)cc1 | n | 62.8 | n | n | 75.3 | n
CN1CCCN(S(=O)(=O)c2ccc3c(c2)n(C)c(=O)c(=O)n3C)CC1 | n | n | x | n | x | x
SMILES | PLCb3 inh | sPLA2-III inh | DAGLB inhibitor | PLCg1 inh | sPLA2 confirm | BODIPY interf | others
CCOc1ccc(C=NNc2ccc(S(=O)(=O)Nc3ccccc3C(=O)O)cc2[N+](=O)[O-])cc1 | x | x | n | x | x | x
O=[N+]([O-])c1cc([N+](=O)[O-])c2c(=Nc3ccccc3)n(-c3ccccc3)n(O)c2c1 | n | 35 | n | n | 56 | 19
Cc1oc2cc3oc(=O)c(CCC(=O)N(C)CC(=O)O)c(C)c3cc2c1C | n | 23.0 | n | n | n | n
COc1cc(OC)cc(C(=O)N2CCCc3ccccc32)c1 | n | 20 | n | n | n | n
COc1ccc(-c2cc(-c3nnc(SCC(=O)Nc4ccc(-c5nc6ccc(C)cc6s5)cc4)n3N)[nH]n2)cc1 | n | n | x | n | x | x
COc1ccc(NC(=O)CN(C)C(=O)C2CC(=O)N(CCc3ccc(OC)c(OC)c3)C2)cc1 (stereo not drawn) | n | n | n | n | x | x
O=C(CNS(=O)(=O)c1ccc(Cl)s1)N1CCN(c2ccccn2)CC1 | n | n | x | n | x | x
FC(F)Sc1nc2ccccc2[nH]1 | n | 25.0 | n | n | n | n
Cc1cccc(NC(=S)NNC(=O)c2ccc(O)cc2O)c1C | n | 42 | n | n | 33 | n | BODIPY interf DR=n
O=C(CN1CCN(c2nc(-c3ccccc3)cs2)CC1)Nc1ccc(F)cc1F | n | n | x | n | x | x
Cc1nnc(N/N=C/c2ccccc2C(F)(F)F)n1N | n | n | n | n | x | x
O=C(CSc1nc2ncc(Br)cc2[nH]1)c1cccc([N+](=O)[O-])c1 | n | n | n | n | x | x
CCc1nnc(NC(=O)C2CCCN(c3nc4ccccc4s3)C2)s1 (stereo not drawn) | n | n | n | 11 | x | x
NC(=S)NN=Cc1nccc2c(C(F)(F)C(F)(F)C(F)(F)F)cccc12 | n | 31.4 | n | n | 38.6 | n | BODIPY interf DR=n
COc1cc([N+](=O)[O-])c(OC)cc1SCc1n[nH]c(=S)n1-c1ccc(F)cc1 | n | 22 | n | n | 36 | n
S=c1[nH]nc(-c2cc(-c3ccccc3)n[nH]2)n1N=Cc1cccc(Oc2ccccc2)c1 | n | n | x | n | x | x
COc1cccc(N=NC2C(=O)N(C(N)=S)N=C2C)c1 (stereo not drawn) | n | 23 | n | n | n | n
Cn1c(NC2=NC3(CCCC3)C3=C(CCCC3=O)N2)nc2ccccc21 | n | n | x | n | x | x
CCCCn1nnc(NC(=S)NC(=O)c2cccs2)n1 | n | 23 | n | n | n | n
CCC1Cc2[nH]c(=S)[nH]c(=O)c2C(c2ccc(Cl)cc2)O1 (stereo not drawn) | n | 21 | x | n | n | n
O=C(CN1CCOCC1)Nc1c(C(=O)C2CC2)oc2ccccc12 | n | n | n | n | x | x
O=C(NCc1ccco1)C(c1ccccc1)N(C(=O)Cc1cccs1)c1cccnc1 (stereo not drawn) | n | n | n | n | x | x
COC(=O)[C@]12C[C@H](CC(=O)N3CCC(c4ccccc4)CC3)C(=O)N(Cc3cccc4ccccc34)C1=C[C@H](C1CCCC1)O[C@@H]2C | n | n | x | n | x | x
COc1ccc(CNC(=O)CSc2nc3ccc(N)cc3s2)cc1 | n | 29 | n | n | n | n
Cc1ccc(NC(=S)NNC(=O)c2ccccc2O)c(C)c1 | n | 49 | n | n | 37 | n | BODIPY interf DR=n
SMILES | PLCb3 inh | sPLA2-III inh | DAGLB inhibitor | PLCg1 inh | sPLA2 confirm | BODIPY interf | others
c1ccc(CSc2ccc(-c3ccc4c(c3)OCO4)nn2)cc1 | n | 23 | n | n | n | n
CCOC(=O)[C@@]12CCCC3=C1N(CCC3)C(=O)[C@H]2CC(=O)NCCCCc1ccccc1 | n | n | x | n | x | x
CN(C)C(CNC(=O)c1cnc(Cl)c(Cl)c1)c1ccccc1 (stereo not drawn) | n | 21 | n | n | n | n
Cc1ccc(C)c(NC(=S)N2C3CCCC2CC(NC(=O)C2CC2)C3)c1 (stereo not drawn) | n | 21.3 | n | n | n | n
CC(C)Oc1ccc(Oc2ccc(C#C[C@H](C)N3C(=O)c4ccccc4C3=O)cc2)cn1 | n | n | x | n | x | x
CC(C)Cn1c(=O)cc(N2CCN(c3cccc(C(F)(F)F)c3)CC2)[nH]c1=O | n | n | x | n | x | x
COC(=O)[C@@]12CCCCC3=C1N(CCC3)C(=O)[C@H]2CC(=O)N1CCSCC1 | n | n | x | n | x | x
O=C(NC(=S)Nc1ccc(CN2CCOCC2)cc1)c1cccc([N+](=O)[O-])c1 | n | 19 | n | n | n | n
